In PubChem BioAssay (EPA / NIEHS):
Several values for one entry are separate records, joined by “and”; a condition that tells them apart may be missing. Equal entries are not always repeated. Activity calls are given as the source filed them. How the source made its calls: active means hit-call score of the fitted dose curve at least 0.9, where 1 is the maximum; inactive means score below 0.9.

Tests used:
[1] = ATG_PPRE_CIS: Attagene CIS-FACTORIAL HepG2 Assay for human Peroxisome Proliferator-activated Response Element (PPRE) (AID 2282958); details: HepG2 PPRE cis-element reporter, Attagene transcription factor profiling; actives raise or lower the signal
Outline: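 Endogenous PPRE-driven transcription is measured in HepG2 cells carrying transfected multi-reporter constructs. Reporter transcripts are quantified by RT-PCR, HpaI digestion and capillary electrophoresis 24 h after dosing. DMSO baseline, bidirectional fit.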

[2] = ATG_RORE_CIS: Attagene CIS-FACTORIAL HepG2 Assay for human RAR-related Orphan Receptor Element (RORE) (AID 2282959); details: HepG2 Attagene cis-factorial RORE reporter, mRNA; actives raise or lower the signal
Outline: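 RORE reporter transcripts reflecting endogenous factor activity were read after 24 h compound exposure of transfected HepG2 cells, using reverse transcription, PCR, fluorescent labelling and capillary electrophoresis sizing. Gain or loss fitted against DMSO.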

[3] = ATG_Sox_CIS: Attagene CIS-FACTORIAL HepG2 Assay for human SRY-box transcription factor (SOX) (AID 2282960); details: HepG2 Attagene cis-factorial SOX reporter, mRNA; actives raise or lower the signal
Outline: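 Reporter transcripts, measured by RT-PCR and capillary electrophoresis of labelled fragments, report endogenous SOX transcription factor activity. Transiently transfected human HepG2 cells receive chemical for 24 h; changes in either direction are fitted relative to DMSO.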

[4] = molecular target: Transcription factor Sp1 (Homo sapiens) (UniProt P08047); assay: ATG_Sp1_CIS: Attagene CIS-FACTORIAL HepG2 Assay for human Specificity Protein 1 (Sp1) (AID 2282961); details: HepG2 Sp1 cis-reporter transcription, actives raise or lower the signal
Chain of Transcription factor Sp1 (Homo sapiens) (P08047 whole entry, looked up): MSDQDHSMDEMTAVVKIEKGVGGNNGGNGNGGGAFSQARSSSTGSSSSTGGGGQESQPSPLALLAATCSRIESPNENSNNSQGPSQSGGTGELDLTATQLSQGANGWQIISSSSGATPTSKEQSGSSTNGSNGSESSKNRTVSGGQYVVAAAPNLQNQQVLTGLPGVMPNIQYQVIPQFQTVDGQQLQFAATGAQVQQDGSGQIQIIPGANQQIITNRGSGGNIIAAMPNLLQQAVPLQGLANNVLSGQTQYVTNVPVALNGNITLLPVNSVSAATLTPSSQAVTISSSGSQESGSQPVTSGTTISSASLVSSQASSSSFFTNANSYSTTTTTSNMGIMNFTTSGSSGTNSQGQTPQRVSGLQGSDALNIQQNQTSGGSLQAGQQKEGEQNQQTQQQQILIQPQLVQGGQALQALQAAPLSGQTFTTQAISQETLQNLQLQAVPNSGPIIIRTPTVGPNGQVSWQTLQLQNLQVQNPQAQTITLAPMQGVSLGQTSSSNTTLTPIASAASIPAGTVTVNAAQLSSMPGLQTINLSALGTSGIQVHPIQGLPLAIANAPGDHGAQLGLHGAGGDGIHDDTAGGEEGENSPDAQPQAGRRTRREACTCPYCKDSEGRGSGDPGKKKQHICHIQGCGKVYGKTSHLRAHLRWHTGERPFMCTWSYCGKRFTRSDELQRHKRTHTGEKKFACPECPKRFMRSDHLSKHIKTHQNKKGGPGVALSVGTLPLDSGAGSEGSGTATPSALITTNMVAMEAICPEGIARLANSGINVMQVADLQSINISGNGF
Outline: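 Read-out is reporter transcript level, measured by RT-PCR and fluorescent capillary electrophoresis after 24 h chemical treatment. System: transiently transfected HepG2 cells reporting endogenous transcription factor activity; gain or loss fitted against DMSO baseline.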

[5] = ATG_SREBP_CIS: Attagene CIS-FACTORIAL HepG2 Assay for human Sterol Regulatory Element Binding (SREBP) (AID 2282962); details: HepG2 Attagene cis-factorial SREBP reporter, mRNA; actives raise or lower the signal
Outline: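 Endogenous SREBP activity read as cis-element-driven reporter transcript in transiently transfected HepG2, 24 h post-dosing; quantified via RT-PCR plus capillary electrophoresis of fluorescent fragments. Gain or loss of signal fitted relative to DMSO baseline.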

[6] = molecular target: Signal transducer and activator of transcription 3 (Homo sapiens) (UniProt P40763); assay: ATG_STAT3_CIS: Attagene CIS-FACTORIAL HepG2 Assay for human Signal Transducer and Activator of Transcription 3 (STAT3) (AID 2282963); details: HepG2, Attagene cis-factorial STAT3 reporter transcription; actives raise or lower the signal
Chain of Signal transducer and activator of transcription 3 (Homo sapiens) (P40763 whole entry, looked up): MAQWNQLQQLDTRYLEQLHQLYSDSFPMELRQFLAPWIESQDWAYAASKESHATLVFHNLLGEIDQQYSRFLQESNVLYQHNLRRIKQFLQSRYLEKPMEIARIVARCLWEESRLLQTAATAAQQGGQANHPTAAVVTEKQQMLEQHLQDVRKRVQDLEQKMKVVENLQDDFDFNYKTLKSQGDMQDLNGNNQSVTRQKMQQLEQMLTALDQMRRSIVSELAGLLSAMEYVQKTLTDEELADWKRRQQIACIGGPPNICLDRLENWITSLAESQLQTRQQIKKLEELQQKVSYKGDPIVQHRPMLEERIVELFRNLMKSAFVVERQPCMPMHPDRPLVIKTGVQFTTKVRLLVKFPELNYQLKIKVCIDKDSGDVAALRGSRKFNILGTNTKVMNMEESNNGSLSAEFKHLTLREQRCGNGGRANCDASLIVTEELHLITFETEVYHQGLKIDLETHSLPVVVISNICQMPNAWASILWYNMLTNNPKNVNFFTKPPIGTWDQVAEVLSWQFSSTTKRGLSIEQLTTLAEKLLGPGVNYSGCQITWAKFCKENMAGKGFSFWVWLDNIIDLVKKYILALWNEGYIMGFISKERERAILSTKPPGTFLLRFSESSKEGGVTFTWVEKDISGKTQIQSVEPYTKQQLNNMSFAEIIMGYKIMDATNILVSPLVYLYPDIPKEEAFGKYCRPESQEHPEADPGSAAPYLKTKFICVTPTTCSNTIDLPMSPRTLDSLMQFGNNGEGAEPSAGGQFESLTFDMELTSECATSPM
Outline: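 Cis-factorial format: endogenous transcription factors in HepG2 drive transfected reporter units. After 24 h treatment, reporter RNA was reverse-transcribed, amplified, FAM-labelled and HpaI-digested before CE analysis; activity scored in both directions against DMSO.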

[7] = ATG_TA_CIS: Attagene CIS-FACTORIAL HepG2 Assay for human TA Basal Promoter (AID 2282964); details: HepG2 Attagene CIS-factorial TA basal promoter reporter; actives raise or lower the signal
Outline: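 Fluorescence from labelled RT-PCR reporter fragments, separated by capillary electrophoresis, gives the signal. Cells: HepG2 transiently carrying multiple reporter units, 24 h chemical dosing. Gain or loss relative to DMSO.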

[8] = ATG_TCF_b_cat_CIS: Attagene CIS-FACTORIAL HepG2 Assay for human T-Cell-Factor with beta-catenin (TCF/b-cat) (AID 2282965); details: HepG2 TCF/beta-catenin cis-reporter transcription, actives raise or lower the signal
Outline: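 Endogenous transcription factor activity is captured through cis-promoter reporter constructs transiently introduced into human HepG2 liver cells. Induced reporter mRNA is measured after 24 h and fitted bidirectionally relative to DMSO.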

[9] = ATG_TAL_CIS: Attagene CIS-FACTORIAL HepG2 Assay for human TAL Basal Promoter (AID 2282966); details: HepG2 Attagene cis-factorial TAL promoter reporter; actives raise or lower the signal;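 further: background control endpoint measuring basal TAL promoter reporter mRNA not a specific factor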
Outline: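 Background-control endpoint: basal TAL promoter reporter transcripts in transiently transfected HepG2, measured 24 h after dosing. Read-out by RT-PCR with fluorescent primer extension and capillary electrophoresis; gain or loss of signal fitted relative to DMSO.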

[10] = ATG_TGFb_CIS: Attagene CIS-FACTORIAL HepG2 Assay for human Transforming Growth Factor (TGF) (AID 2282967); details: HepG2 Attagene CIS TGFb reporter, mRNA transcription; actives raise or lower the signal
Outline: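 Bidirectional fitting relative to DMSO gave the endpoint. Underlying data: reporter mRNA from HepG2 cells carrying transiently transfected cis-regulated reporter constructs, harvested 24 h after dosing and analyzed by RT-PCR and capillary electrophoresis.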

Measured: AC50

O=C(O)CCC(F)(F)C(F)(F)C(F)(F)C(F)(F)C(F)(F)F
inactive: all assays above

FC(F)=C(F)C(F)(F)C(F)(F)C(F)(F)C(F)F
inactive: all assays above

O=C(NCc1ncc(C(F)(F)F)cc1Cl)c1c(Cl)cccc1Cl
active: [5] 10.1 µM
inactive: all other assays above

C=CC(=O)OCCC(F)(F)C(F)(F)C(F)(F)C(F)(F)C(F)(F)C(F)(F)C(F)(F)C(F)(F)F
inactive: all assays above

CC(C)CCOCCC(C)C
inactive: all assays above

COC(=O)CC(C(C)=O)C(=O)OC (stereo not drawn)
inactive: all assays above

O=S(=O)(O)C(F)(F)C(F)(F)C(F)(F)C(F)(F)C(F)(F)C(F)(F)C(F)(F)C(F)(F)C(F)(F)C(F)(F)F
active: [10] 132 µM and 31.7 µM
inactive: all other assays above

CN(CCO)S(=O)(=O)C(F)(F)C(F)(F)C(F)(F)C(F)(F)C(F)(F)C(F)(F)C(F)(F)C(F)(F)F
inactive: all assays above

FC(OC(F)(F)C(F)(F)C(F)(F)F)C(F)(F)F (stereo not drawn)
inactive: all assays above

CC=O
inactive: all assays above

O=C1Cc2ccccc2N1c1c(Cl)cccc1Cl
inactive: all assays above

CC(O)COc1ccccc1 (stereo not drawn)
inactive: all assays above

Cc1cc(Cc2cc(C)cc(C(C)(C)C)c2O)c(O)c(C(C)(C)C)c1
active: [3] 153 µM | [4] 93.6 µM | [6] 160 µM | [8] 180 µM | [10] 56.6 µM
inactive: all other assays above

O=P(O)(O)CCC(F)(F)C(F)(F)C(F)(F)C(F)(F)C(F)(F)C(F)(F)F
inactive: all assays above

Cc1ccc2ccc3ccc(C)cc3c2c1
inactive: all assays above

c1cc[nH]c1
inactive: all assays above

COc1cccc(O)c1
inactive: all assays above

Cc1ccc(C)c(S(=O)(=O)O)c1
inactive: all assays above

C/C=C/C(=O)C1=C(C)CCCC1(C)C
active: [3] 46.1 µM | [4] 35.4 µM | [5] 44.9 µM | [8] 62.7 µM
inactive: all other assays above

CCCCCCCCC(C)=O
inactive: all assays above

Oc1cccc2c(O)cccc12
inactive: all assays above

Clc1ccc(Nc2nnc(Cc3ccncc3)c3ccccc23)cc1
active: [2] 15.8 µM | [7] 23.2 µM | [8] 11 µM | [9] 11.2 µM
inactive: all other assays above

CCO[Si](CCC1CCC2OC2C1)(OCC)OCC (stereo not drawn)
inactive: all assays above

COC1=CC(=O)C[C@@H](C)[C@]12Oc1c(Cl)c(OC)cc(OC)c1C2=O
active: [8] 20.4 µM
inactive: all other assays above

CCCCCCCCCCCC[N+](C)(C)CCCCCCCCCCCC
active: [2] 26.1 µM | [7] 26.3 µM | [8] 25.4 µM
inactive: all other assays above

C[N+](C)(CCCNS(=O)(=O)CCC(F)(F)C(F)(F)C(F)(F)C(F)(F)C(F)(F)C(F)(F)F)CC(=O)[O-]
active: [5] 0.00355 µM | [8] 0.000979 µM
inactive: all other assays above

CCCCCCCCCCCCCC[n+]1ccccc1
active: [5] 2.7 µM | [7] 8.99 µM
inactive: all other assays above

CCCCCCCC(OC)OC
inactive: all assays above

FC(F)(F)C1(F)C(F)(F)C(F)(F)C(F)(F)C1(F)F
inactive: all assays above

COc1ccc(C#N)cc1
inactive: all assays above

CC1=CC(=O)c2ccccc2C1=O
not listed: [9]
inactive: all other assays above

CCCCC(CC)C(=O)O (stereo not drawn)
inactive: all assays above

CCCCCCCCCCCC(=O)NCCCN(C)C
active: [2] 21.3 µM | [5] 8.13 µM | [7] 18.9 µM | [8] 17.5 µM
inactive: all other assays above

O=CC(F)(F)C(F)(F)C(F)(F)C(F)F
not listed: [9]
inactive: all other assays above

OCCN1CN(CCO)CN(CCO)C1
active: [3] 150 µM | [4] 144 µM
not listed: [9]
inactive: all other assays above

CCc1cccc(CC)c1NC(=O)C(=O)O
inactive: all assays above

COCC1CCC(CO)CC1 (stereo not drawn)
inactive: all assays above

OCC1CCC(CO)CC1 (stereo not drawn)
not listed: [9]
inactive: all other assays above

CCCCCCC(C)(C)C(=O)O
active: [1] 55.5 µM
not listed: [9]
inactive: all other assays above

CCCCCCOC(=O)c1ccc(O)cc1
active: [1] 22.9 µM | [2] 51.2 µM | [4] 37.1 µM | [5] 33.4 µM | [10] 50.8 µM
inactive: all other assays above

CCc1cccc(CC)c1N(COC)C(=O)CS(=O)(=O)O
inactive: all assays above

C=CC(F)(F)C(F)(F)C(F)(F)C(F)(F)F
not listed: [8]
inactive: all other assays above

Oc1c(Cl)cc(Cl)cc1Sc1cc(Cl)cc(Cl)c1O
active: [1] 1.52 µM | [2] 2.56 µM
not listed: [9]
inactive: all other assays above

CC(C)(O)C(=O)c1ccccc1
inactive: all assays above

NNc1nc(-c2ccc([N+](=O)[O-])cc2)cs1
inactive: all assays above
